The results in this text go back to ChEMBL document CHEMBL4513216, “Probing the Open Global Health Chemical Diversity Library for Multistage-Active Starting Points for Next-Generation Antimalarials” (ACS Infect Dis, 2020).

Among all 69,000 compounds or so, about 8,600 (12%) showed an effect of 50% or more. The entries come from a sample that favours strong results as a whole.

In the test the test system is Plasmodium berghei. The experiment in a line: Screen against P. berghei liver stage (PbLuc), transformed with Luciferase, at 10uM. The format is functional, HepG2. The settings on record: tested at 10 uM.
`O=C(CCn1ccc2ccc(Br)cc21)NCc1ccc(C(=O)O)cc1`: the INHIBITION is listed as 15.1%.
With `CC(C)NC(=O)NC(C)c1nc(-c2ccccc2)cs1` (stereo not given) the figure was 15.7%.
With `CS(=O)(=O)N1CCCC(C(=O)Nc2cnn(Cc3ccc(F)cc3)c2)C1` (stereo not given) the figure was 30.8%; with `O=C(CCc1ccccc1)NCC1CCN(Cc2ccccc2)CC1`, 54.2%.
Next, `Cn1c(CCN2CCN(c3ccc(O)cc3)CC2)nc2ccccc21`: 61.9%.
As to `O=C(NCCn1ccc(-c2ccncc2)n1)c1ccncc1`, the INHIBITION was found to be 26.4%.
With `CCCNc1ncc(CN2C[C@@H]3CC[C@H]2CN(C2CCOCC2)C3)cn1` the figure was 1.98%; with `CN1CC(=O)N(c2ccsc2)CC12CCN(S(=O)(=O)c1ccccc1)C2` (stereo not given), -41.4%.
Next, `O=C([C@H]1CCS(=O)(=O)[C@@H]2CN(CCc3ccccc3)C[C@H]12)N1CCCC1`: 39.3%; `CN(C)C(=O)CO[C@@H]1CC[C@H]2[C@H]1OCCN2c1ncc(F)cn1`: 64.3%; `COCCN1CCN(C(C)c2nc(C3CC3)no2)CC1` (stereo not given): 28.6%.
Next, `CCN1CCC(CNCc2cc(OC)ccc2OC)C1` (stereo not given): 10.1%; `COc1ccc(C(=O)N2CCC(Nc3cccnn3)CC2)c(F)c1`: -32%.
`Cc1cs/c(=N\C(=O)Cn2nc(N3CCC(C)CC3)ccc2=O)[nH]1`: the INHIBITION is reported as -6.73%.
Turning to `Cc1ccc(Oc2ncccc2CNS(=O)(=O)N2CCOCC2)cn1`, the INHIBITION was found to be 70.1%.
Next, `COc1ccc2c(c1)OCC(Cc1ccc(N)nc1C)C2` (stereo not given): 76.3%; `CN(C)CC(=O)N1CCc2ncnc(-c3cncnc3)c2CC1`: 6.83%; `Cc1ccsc1CN(Cc1ccccn1)CC(O)CO` (stereo not given): 19.7%.
On to `O=C(c1cccs1)N1CC[C@@H]2CN(C3CCOCC3)CCO[C@@H]2C1`, for which the INHIBITION is reported as 45.7%.
With `O=C(O)COc1ccc(CN2CCCC(Cc3cccnc3)C2)cc1` (stereo not given) the figure was 1.62%; with `COC1CN(C(=O)CC(C)C)CCC(=O)N(C)c2ccccc21` (stereo not given), 1.8%.
Next, `CCC(CO)N(Cc1cccc(-n2cccn2)c1)Cc1ccccn1` (stereo not given): 25.5%.
Turning to `O=S(=O)(c1cccc(Cl)c1)N1C[C@@H]2CCN[C@@H]2C1`, the INHIBITION is on record as -14.7%.
With `CS(=O)(=O)NCc1cnc2n1CCN(Cc1ccoc1)CC2` the figure was 33%; with `Cc1nc(COC(=O)c2cccc3c2OCCO3)no1`, 70.1%.
With `Cc1noc(C[C@@H]2COC[C@H]3CN(S(=O)(=O)C4CC4)C[C@@H]23)n1` the figure was 24.9%; with `Cc1ccc(CN2CC[C@H]3[C@H](CC(Cn4cccn4)N3C)C2)s1` (stereo not given in full), 25.3%.
Next, `CCC(CNC1CCN(C(C)=O)CC1)Oc1cccc(C)c1` (stereo not given): 61.5%.
On to `CS(=O)(=O)c1snnc1C1CCN(Cc2ccncc2)CC1`, for which the INHIBITION is listed as 67.7%.
Next, `CC(C)CN1CCO[C@H]2CCN(c3cnccn3)CC[C@@H]21`: 16.6%.
With `Cc1cc(NC(=O)c2ccc(F)cc2Cl)n(C)n1` the figure was -23.8%.
Next, `CC1N(C)C(=O)COC12CCN(C(=O)Cc1ccsc1)CC2` (stereo not given): 77.7%.
As to `Cc1nc(CN2CCN(C(=O)CC(C)(C)c3ccccc3)CC2)no1`, the INHIBITION is -73.6%.
Regarding `CCn1nc2nc(SCC(=O)O)cc(C(F)F)c2c1C`, the INHIBITION is given as 20.4%.
With `CC(C(=O)N1CCCC1)n1nc(-c2cccs2)cc(N)c1=O` (stereo not given) the figure was 11.8%.
For the compound `CN(C)Cc1cnc(C2CCN(C(=O)c3cccc(Cl)c3)C2)[nH]1` (stereo not given), the INHIBITION was 12.375%.
With `CN(Cc1cccs1)S(=O)(=O)c1ccc(C(F)(F)F)nc1` the figure was 35.1%.
Next, `CN(C)C(=O)CN1C(=O)C[C@@H]2[C@@H]1CCN2Cc1cccc(C#N)c1`: 81.2%; `O=C(NCC(F)(F)F)c1ccncc1`: -6.67%; `Cc1noc2ncnc(NC(CC(C)(C)C)c3cccnc3)c12` (stereo not given): 23.5%.
With `O=C1CC(c2ccncc2)C2(CCN(Cc3ccc(F)cc3)CC2)N1` (stereo not given) the figure was 1.71%; with `CC(C)c1ccc(CC(=O)N2CCCC3(CN(C)C(=O)O3)C2)cc1` (stereo not given), 24.3%.
For `CN(C)C(=O)Cn1c2c(ccc1=O)CC(NCc1cccnc1)CC2` (stereo not given), the INHIBITION was 57.1%.
With `COc1ncccc1CNC(=O)Nc1cccnc1N1CCCC1` the figure was 43.3%.
Next, `O=C(CCc1ccccc1)N1CCCCC1Cn1cccn1` (stereo not given): 29.4%; `CN(Cc1ccccn1)C1CC2(CCN(Cc3cccnc3)CC2)C1`: 33%.
On to `CO[C@H]1CO[C@@]2(CCCN(C(=O)C3CC=CC3)C2)C1`, for which the INHIBITION was determined as 22.2%.
For the compound `CCS(=O)(=O)N1Cc2cncn2CC(C(=O)NCC2CC2)C1` (stereo not given), the INHIBITION was determined as 24%.
For the compound `Cc1nc(COC[C@@H]2CCC[C@@]23CNCCO3)cs1`, the INHIBITION is on record as 48.9%.
As to `COCC(=O)N1CCC(c2cc3n(n2)[C@@H](C(F)(F)F)C[C@@H](C)N3)CC1`, the INHIBITION is reported as 49.6%.
As for `Cc1c[nH]c(C2CCCN2C(=O)CCc2c(C)n[nH]c2C)n1` (stereo not given), the INHIBITION is recorded as -0.13%.
Next, `CCS(=O)(=O)N1CCc2ccc(NC(=O)Nc3ccccc3C)cc21`: 34.5%; `NCC1CCC(C(NC(=O)c2ccccn2)c2ccccn2)CC1` (stereo not given): 24.4%.
With `CNC(=O)CC1CC2(CCN(c3ncccn3)CC2)c2ccccc21` (stereo not given) the figure was 55.6%; with `Cc1nnc(N2CC[C@H]3C[C@H](C(=O)N4CCOCC4)O[C@H]3C2)s1`, 50%.
Next, `NC(=O)CN1CCC(C(=O)NCCc2nc(-c3ccccc3)cs2)CC1`: -53.6%; `CN1CCNC(Cc2ccc(-c3cccs3)cc2)C1=O` (stereo not given): -52.6%.
With `OC(CNCCn1cccn1)c1ccc(Br)cc1` (stereo not given), the INHIBITION is 25.6%.
`CC(=O)Nc1ccc(-c2ccccc2CCN)cc1`: the INHIBITION came to -2.43%.
With `Cc1nc(-c2cccc(C(=O)O)c2)cc(C2CCN(C(C)C)C2)n1` (stereo not given) the figure was 0.0932%; with `Cc1cnn(CCNCc2ccccc2OCc2ccccn2)c1`, -15.5%; with `C[S+]([O-])c1ccc(CNc2ccc(F)cc2OC(F)F)cc1` (stereo not given), 38.5%.
Take `C[C@@H]1CN(Cc2c[nH]c(CC3CCCC3)n2)CC[C@]1(C)O`: the INHIBITION is recorded as 15%.
Next, `CNC(=O)CCNC(=O)CCc1c(C)nc2cc(O)nn2c1C`: 29.2%; `CCc1nc(C#N)c(N2CCC(c3nc(-c4ccccc4)no3)CC2)o1`: 34.6%; `COc1cccc(CN(C)C(=O)CN2CCN(c3nccs3)CC2)c1`: 60.4%.
With `CCn1cnnc1C1CCN(C(=O)COc2ccccc2OC)CC1` the figure was -41.6%; with `O=C(NCCC1=CCCCC1)Nc1cc(C(F)(F)F)c[nH]c1=O`, 7.27%; with `CN(Cc1ccncc1)C(CO)c1cccc(F)c1` (stereo not given), 68.5%.
Next, `CN(C)c1nc(N)nc(CN2CCC(c3ccccc3)CC2)n1`: 67.8%; `CCn1c(C)nnc1CN(C)C1CCN(CCS(=O)(=O)CC)C1` (stereo not given): -49.5%; `COc1ccccc1OCCNCCn1cccn1`: 19.4%.
In the case of `O=C(c1ccc(C2CCNC2)cc1)N1CCC(N2CCC(O)CC2)CC1` (stereo not given), the INHIBITION was -8%.
With `O=C1NCCCc2[nH]c(Cc3cccc(Cl)c3)nc21` the figure was 32%; with `COc1cc(C)sc1C(=O)NCCC(=O)N(C)c1ccccc1`, 78.2%; with `CC(C)c1ccc(OCCC(=O)N2CCCN(C(N)=O)CC2)cc1`, -4%.
Next, `Cc1noc(C)c1CN1CCCC(c2noc(C3CC3)n2)C1` (stereo not given): -12.2%; `CC(C#N)CSc1ccccc1NCC(=O)NCc1cccs1` (stereo not given): 58.3%; `Cc1cc(C(N)=O)ccc1NC(=O)c1nc(N2CCCC2)ncc1Cl`: 20.1%.
With `CC(=O)NCC(=O)N1C[C@@H]2CC[C@H](Oc3ccccc3Cl)[C@@H]2C1` the figure was 30.8%.
Turning to `O=C(CN1CCCC1Cn1cncn1)Nc1nncs1` (stereo not given), the INHIBITION was -8.66%.
With `COCCN1CCN(Cc2csc(-c3cnn(C)c3)n2)CC1` the figure was 7.75%.
With `Cc1ccc(C(=O)N2CCn3c(COCC4CC4)cnc3C2C)nc1` (stereo not given) the figure was 39.3%; with `CC(=O)c1cnc(NCC2OCCc3ccccc32)nc1C` (stereo not given), 74.9%.
With `Cc1nc(CN(C)CC2CCCN2c2cccnn2)oc1C` (stereo not given) the figure was -27.8%; with `O=C(NCCO)NC(c1ccccc1)c1ccc2c(c1)CCCO2` (stereo not given), 22.6%.
Take `O=C(N1CCCC1)N1CCO[C@H]2[C@@H](Oc3ccccn3)CC[C@@H]21`: the INHIBITION worked out at 35.3%.
Next, `c1ccc(-c2cccc(-c3ccn(CCN4CCCCC4)n3)c2)nc1`: 48.4%; `CC(=O)N1CC(=O)N(c2cnn(C)c2)CC12CCN(CC1CC1)C2` (stereo not given): 30.1%; `CC(C)CCN(C(=O)Nc1cccc(C(=O)N(C)C)c1)C1CC1`: 84.1%.
Regarding `CSc1ccc(-n2nnc(C(=O)O)c2-c2ccccn2)cc1`, the INHIBITION amounted to 36.2%.
Next, `COCC1c2nnn(C)c2CCN1C(=O)COc1ccccc1OC` (stereo not given): 53%; `O=C(c1cnoc1)N1CCC[C@]2(C[C@@H](OCc3ccccn3)CO2)C1`: 8.47%; `CC(C)Oc1ccc(CN2CCCC(N3CCCC3)C2)cc1CO` (stereo not given): 20%.
Next, `c1nc2c(c(N3CCOC(Cn4cncn4)C3)n1)CCC2` (stereo not given): -26.9%.
Next, `CCc1nc(CC2CN(c3ncnc4nc(C)cc(C)c34)CCO2)no1` (stereo not given): 22%; `CCn1cnnc1C1CCN(C(=O)c2cccc(-n3cccc3)c2)CC1`: 20%.
Take `CC(Cn1ccnc1)NC(=O)NCCc1cccs1` (stereo not given): the INHIBITION is given as -17.08%.
Regarding `O=C(CCc1ccsc1)N1CCC(N2CCNC2=O)CC1`, the INHIBITION was determined as 19.5%.
Regarding `CN(CCC(O)c1ccccc1)Cc1ccccc1C#N` (stereo not given), the INHIBITION is on record as 41.1%.
With `O=C1CN(C(=O)CC2c3ccccc3CCc3ccccc32)CCN1` the figure was 42.1%; with `Cc1nc(CN2CCN(C(C)c3nc(C4CC4)no3)CC2)oc1C` (stereo not given), 4.75%.
As to `COc1ccc(NC(=O)C2CC2)cc1OCc1cccnc1`, the INHIBITION is reported as 34.1%.
Turning to `Cc1nccn1CCC1CCCCN1Cc1ccc2c(c1)OCCO2` (stereo not given), the INHIBITION is on record as 51.3%.
As to `Cc1cc2c(=O)n3c(nc2s1)CCN(C(=O)c1cn(C)nc1C)CC3`, the INHIBITION is 14.7%.
